{
  "source": "PubChem BioAssay (NCI)",
  "note": "Where “and” joins values, the source holds several entries; their conditions need not be identical. Equal entries are not always repeated. The panel holds about 83,000 compounds, 20% with a hit somewhere; the sample as a whole holds those more often.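 Activity criterion: percent growth below 10, measured after cells in 96-well plates were exposed to a single compound concentration for 48 hours.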 Unmarked numbers belong to inactive results. Calls of active or inactive are those of the source.",
  "data": [
    {"system": "HL-60(TB) leukemia", "assay": "NCI-60 one-dose screen, 48 h (100 = growth as untreated, 0 = no growth, -100 = all killed)", "conditions": "10 µM unless noted", "values": [
      {"smiles": "c1ncc2[nH]cnc2n1", "growth": "54.2%"},
      {"smiles": "C#CC(C)(O)c1ccc(Cl)cc1", "note": "(stereo not given)", "growth": "109%"},
      {"smiles": "NCCCOc1cc2ccccc2cc1C(=O)NCCCOc1cc2ccccc2cc1C(=O)Nc1ccc(Cl)cc1O", "growth": "-62% (active)"},
      {"smiles": "Nc1nc(SCC#CCCl)c2[nH]cnc2n1", "growth": "11%"},
      {"smiles": "COCCCNc1nc(NC(=O)c2ccc(F)cc2C)cc(-c2cccnc2)n1", "growth": "106%"},
      {"smiles": "Clc1cc(Cl)cc(N2N=C(c3cccc(Nc4ccncc4)c3)CC2c2ccc3c(c2)OCO3)c1", "note": "(stereo not given)", "growth": "8.01% (active)"},
      {"smiles": "Cc1ccc(S(=O)(=O)Nc2ccc(-c3cc(-c4cccc(F)c4)c(C#N)c(N)n3)cc2)cc1", "growth": "-14.9% (active)"},
      {"smiles": "COC12C=C/C(=C(/C(=O)OCc3ccncc3)C(=O)CCCCCCCCC3(OC)C=C/C(=C(/C(=O)OCc4ccncc4)C(=O)CCCCCCCC1)O3)O2", "growth": "-22.9% (active)"},
      {"smiles": "O=C(CN1CCCCC1)Nc1nc(-c2cc3ccccc3oc2=O)cs1", "growth": "93.8%"},
      {"smiles": "CNC(=S)Sc1ccc([N+](=O)[O-])cc1[N+](=O)[O-]", "growth": "-14.6% (active)"},
      {"smiles": "N#C/C(=C\\c1ccc2c(c1)OCO2)n1nnc2cc(F)c(F)cc21", "growth": "38.6%"},
      {"smiles": "CC(=O)Nc1ccc(C(=O)/C=C/c2ccc(N(C)C)cc2)cc1", "growth": "104%"},
      {"smiles": "CCCCCCCCCCCCCCCCN(CC)CC", "growth": "-61.2% (active)"},
      {"smiles": "CC(C)(C)n1cc(-c2ccnc(NCCCNS(=O)(=O)c3ccc(F)cc3)c2)c(-c2cccc(F)c2)n1", "growth": "38.2%"},
      {"smiles": "Cc1ccc(S(=O)(=O)n2ccnc2)cc1", "growth": "124%"},
      {"smiles": "COc1ccc2c(c1)nnn1c3ncccc3c(N=O)c21", "growth": "-39.8% (active)"},
      {"smiles": "CCOC(=O)N1C/C(=C/c2ccc(OC)cc2)C(=O)/C(=C/c2ccc(OC)cc2)C1", "growth": "16.7%"},
      {"smiles": "NC(CSSCC(N)C(=O)O)C(=O)O", "note": "(stereo not given)", "growth": "-12.8% (active)"},
      {"smiles": "OCc1ncc(-c2ccccc2)s1", "growth": "91.1%"},
      {"smiles": "C=C1C(=O)O[C@H]2[C@H]1CC/C(COC(=O)NCc1ccc(OC)cc1)=C\\CC[C@@]1(C)O[C@@H]21", "growth": "11.1%"},
      {"smiles": "Nc1ccccc1SC(CC(=O)c1ccccc1)c1ccc([N+](=O)[O-])cc1", "note": "(stereo not given)", "growth": "95.8% and 74.9%"},
      {"smiles": "O=[N+]([O-])c1cnc(Sc2ccncn2)c([N+](=O)[O-])c1", "growth": "11.3%"},
      {"smiles": "CC/C=C\\C[C@H](O)C/C=C1/C(=O)C(Cl)=C[C@@H]1C/C=C\\CCCC(=O)O", "growth": "19.4%"},
      {"smiles": "CCCCN(CCCC)CCCCCCCCCCO", "growth": "95.1%"},
      {"smiles": "COc1cc(C(=O)C[n+]2ccccc2)ccc1OC(C)=O", "growth": "101%"},
      {"smiles": "COc1ccc(-c2nc(N/N=C/c3c[nH]c4ccccc34)nc(N3CCOCC3)c2C#N)cc1", "growth": "47.9%"},
      {"smiles": "O=C(c1cc2ccccc2o1)c1nn(-c2ccccc2)/c(=N/N=Cc2cn(-c3ccccc3)nc2-c2cc3ccccc3oc2=O)s1", "growth": "98.2%"},
      {"smiles": "COc1ccc(C2NCCc3c2[nH]c2ccccc32)cc1CN1CCN(c2ccc(F)cc2)CC1", "note": "(stereo not given)", "growth": "24.7%"},
      {"smiles": "O=C(N/N=C/c1c(Cl)cccc1Cl)c1cccnc1Nc1cccc(C(F)(F)F)c1", "growth": "28.1%"},
      {"smiles": "COc1ccc(/C=C(\\C#N)c2ccccc2)cc1", "growth": "95.8%"},
      {"smiles": "COc1cc2ccccc2cc1C(=O)NC(=S)Nc1ccc(-c2nc3ccccc3[nH]2)cc1", "growth": "106%"},
      {"smiles": "CN1[C@@H]2CC[C@H]1/C(=C\\c1ccccc1)C(=O)/C2=C/c1ccccc1", "growth": "37%"},
      {"smiles": "Cc1cccc2c(=O)c3c(sc12)c(NCCCN)nc1ccccc13", "growth": "-34.9% (active)"},
      {"smiles": "Cc1cc2c(O)c(-c3cc(Cl)ccc3Cl)c3sc(=O)oc3c2cc1C", "growth": "64.1%"},
      {"smiles": "CCN(CCO)CCC(=O)c1ccc([N+](=O)[O-])cc1", "growth": "109%"},
      {"smiles": "Cc1cc(C)nc(NS(=O)(=O)c2ccc(Nc3nc4nc(NCc5ccccc5)nc(-c5ccc(O)cc5)c4c(=O)[nH]3)cc2)n1", "growth": "1.48% (active)"},
      {"smiles": "CCc1cccc2c3c(sc12)C(c1ccc(Cl)cc1)C(C#N)=C(N)O3", "note": "(stereo not given)", "growth": "-8.89% (active)"},
      {"smiles": "CCN(CC)c1ccc(NC(C(=O)c2ccccc2)c2ccccc2)cc1", "note": "(stereo not given)", "growth": "65.5%"},
      {"smiles": "N#Cc1c(-c2ccccc2)cc(-c2ccccc2)n(CCC(=O)O)c1=O", "growth": "13.8%"},
      {"smiles": "O=C1C=CC(=O)N1c1ccc(N2C(=O)C=CC2=O)cc1", "growth": "-50.6% (active)"}
    ]}
  ]
}
